Screens (PubChem BioAssay)
ELG1 repair inh = inhibitors of ELG1-dependent DNA repair in HEK293T cells; HEK293T ELG1-luciferase reporter, luminescence, 16 h; DNA damage induced by 5-fluorouridine; Potency, µM (doses to about 46.1 µM), without a hit: at the top dose activity change, negative = inhibition, actives largely listed as inhibitors; 330,000 tested, 2.3% active; AID 504467; note: potency is the fitted concentration of half-maximal effect; nearly all actives have a fitted effect of over 55% in size
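DMSO vehicle served as the neutral condition. Each well held 2,000 cells given 5-fluorouridine plus compound; after 16 hr at 37 °C/5% CO2, ONE-Glo was added and luciferase measured 30 min later.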
TDP1 cell noCPT = qHTS for Inhibitors of human tyrosyl-DNA phosphodiesterase 1 (TDP1): qHTS in cells in absence of CPT | DT40 Tdp1-/- hTDP1 cells, no CPT, ATP luminescence, 48 h | Potency, µM (doses to about 46.2 µM), for inactives: top-dose activity change, negative = growth inhibition, actives largely listed as inhibitors | 420,000 tested, 15% active; note: potency is the fitted concentration of half-maximal effect; nearly all actives have a fitted effect of over 55% in size
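No-CPT arm: Tdp1-/-;hTDP1 DT40 cells (400/well) plus compounds, incubated ≥48 hr at 37 °C. Readout CellTiter-Glo luminescence.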
DT40 TDP1 CPT = growth inhibition of DT40 Tdp1-/-;hTDP1 cells with camptothecin (screen for TDP1 inhibitors); chicken DT40 Tdp1-/-;hTDP1 cells + 20 nM CPT, ATP luminescence, 48 h; Potency, µM (doses to about 46.2 µM), for the others: at the top dose activity change, negative = growth inhibition, actives largely listed as inhibitors; 420,000 tested, 12% active; AID 686979; note: potency is the fitted concentration of half-maximal effect; nearly all actives have a fitted effect of over 55% in size
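Cell growth measured by CellTiter-Glo luminescence after a minimum 48 h, 37 C compound exposure with 20 nM CPT in Tdp1-knockout DT40 cells stably expressing hTDP1, seeded 400/well; qHTS titration format.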
IL1B secr inh = blocks inflammasome-driven IL-1 beta release; 360,000 tested, 4.7% active; THP-1 LPS/ATP IL-1B secretion, AlphaLISA, 16 h; hits give low values; activity change, % at 57.5 µM; in the data active = activity change below about -50%; inconclusive = mostly about -30% to -49%
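THP-1 cells pretreated 1 hr with compounds (up to 57.5 uM final), then stimulated with LPS (250 ng/mL final) plus ATP (1.25 mM final); secreted IL-1B measured by AlphaLISA after 16 hr, decreased signal indicating inhibition.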
Giardia kill = Giardia lamblia killing | Giardia lamblia trophozoite viability | activity change, % at 7.66 µM, hits read low | 340,000 tested, 0.15% active; in the data active = activity change below about -80%; inconclusive = between about -30% and that limit;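 note: parasites exposed to compound for two days anaerobically before the ATP read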
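Trophozoites 100 cells/well + cpd; 48 hrs, 37 deg C, anaerobic. ATPLite 1-Step added, 15-30 min RT, luminescence read (ATP-based viability).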
TDP1 inh = inhibitors of human tyrosyl-DNA phosphodiesterase TDP1. Q9NUW8. 350,000 tested, 0.28% active. recombinant TDP1, AlphaScreen DNA substrate cleavage. Potency, µM (doses to about 130 µM), for inactives: top-dose activity change, negative = inhibition, most hits filed as inhibitors; note: potency is the fitted concentration of half-maximal effect; nearly all actives have a fitted effect of over 40% in size
Target sequence (Q9NUW8 whole entry, looked up): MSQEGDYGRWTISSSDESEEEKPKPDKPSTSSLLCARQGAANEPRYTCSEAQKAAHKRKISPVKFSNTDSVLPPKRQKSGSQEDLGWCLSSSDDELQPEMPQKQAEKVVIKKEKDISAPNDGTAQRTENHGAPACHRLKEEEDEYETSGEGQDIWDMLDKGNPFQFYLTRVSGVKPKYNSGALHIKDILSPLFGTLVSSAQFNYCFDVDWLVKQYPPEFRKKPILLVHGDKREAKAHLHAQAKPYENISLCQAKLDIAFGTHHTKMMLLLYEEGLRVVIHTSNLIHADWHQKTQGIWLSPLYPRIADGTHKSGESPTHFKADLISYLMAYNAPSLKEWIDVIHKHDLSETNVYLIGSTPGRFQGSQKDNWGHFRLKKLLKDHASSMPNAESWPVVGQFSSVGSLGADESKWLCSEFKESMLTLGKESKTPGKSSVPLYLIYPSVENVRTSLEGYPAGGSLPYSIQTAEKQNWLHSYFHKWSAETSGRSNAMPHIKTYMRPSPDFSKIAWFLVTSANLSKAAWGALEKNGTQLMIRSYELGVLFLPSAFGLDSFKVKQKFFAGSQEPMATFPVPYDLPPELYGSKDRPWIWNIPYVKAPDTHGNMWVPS
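Steps: enzyme plus compound, 15 min RT; add biotin/phosphotyrosine-FITC oligonucleotide (15 nM final), react 5 min; add donor/acceptor beads (10 ug/ml final), 10 min; read AlphaScreen. Tdp1 at 1 nM final.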
* marks the source's active call; other numbers are inactive results; u = inconclusive; x = no result shown; [ ] = another dose, or the depositor's remark. Only some compounds are listed: those with a hit (about 19% of all), similar ones and a draw of the others. Unless noted, calls come from the whole dose curve; as a rule, active = well fitted curve in the direction sought with a large enough effect; inconclusive = small, poorly fitted or top-dose-only effect, or another doubt; inactive = no such curve, though single readings can be large; an effect the other way counts as inactive or inconclusive. % is set by controls: 0 for no effect and ±100 for the full control effect.

SMILES	ELG1 repair inh	TDP1 cell noCPT	DT40 TDP1 CPT	IL1B secr inh	Giardia kill	TDP1 inh
OCC1=C[C@@H](O)[C@@H]2C=CO[C@@H](OC3O[C@H](CO)[C@@H](O)[C@H](O)[C@H]3O)[C@H]12 (stereo not given in full)	x	x	x	x	x	4%
CCN(CC)C(c1ccc(C)cc1)c1nnnn1C1CCCCC1 (stereo not given)	11%	18µM*	u	-8	7	-5%
COc1ccccc1C(=O)Nc1ccc(OCC(=O)N2CCCCC2C)cc1 (stereo not given)	-7%	-20%	-8%	-26	-6	0%
O=C(N/N=C/c1ccc(Cl)c([N+](=O)[O-])c1)c1ccc2c(c1)OCCO2	x	17%	-16%	-15	-21	x
c1ccc(CC2CCN(c3nnnn3-c3ccccc3)CC2)cc1	-5%	-30%	-16%	-18	9	0%
O=C(c1ccncc1)N(Cc1ccco1)Cc1cc2ccccc2[nH]c1=O	-20%	-26%	-11%	-2	5	6%
COc1cc(C(O)c2nc3ccccc3s2)cc(OC)c1OC (stereo not given)	-6%	9.2µM*	4.1µM*	9	-4	1%
Cc1sc(NC(=O)CN2CCCC2)nc1-c1ccc2c(c1)CCN2C(=O)c1cccc(F)c1	u	16µM*	u	-66*	-8	14%
COc1ccccc1NC(=O)COC(=O)c1cc2c(s1)CCC2	4%	-14%	12%	16	5	10µM*
O=C(CCC(=O)Nc1cc(C(F)(F)F)ccc1Cl)N/N=C\c1cc([N+](=O)[O-])ccc1O	u	8.2µM*	10µM*	81	-6	x
CC(=O)c1ccccc1NS(=O)(=O)c1cccc2nsnc12	-14%	2%	10%	8	-21	x
CN[C@H]1[C@H](O)[C@@H](O[C@@H]2[C@H](O)[C@@H](O[C@H]3OC(CN)=CC[C@H]3N)[C@@H](N)C[C@H]2N)OC[C@@]1(C)O	x	x	x	x	x	14%[21 µM]
Cc1nn(-c2cccc(Cl)c2)c(Cl)c1/C=N/NC(=O)c1cccs1	25%	13µM*	16µM*	-2	-1	-3%
O=[N+]([O-])c1ccc(O)c(/C=N/n2c(-c3ccccc3)n[nH]c2=S)c1	-16%	-6%	2%	2	-5	x
CCCn1c(=O)c(C(=O)OCC)c(O)c2cc(Br)ccc21	-10%	-51%	-26%	17	-4	-11%
CCOC(=O)c1sc(NC(=O)c2ccc(Br)o2)cc1C	u	16µM*	u	u	-15	0%
CCN(CC)c1ccc(NC(=O)C2=CCN(S(=O)(=O)c3ccc(F)cc3)CC2)c(C)c1	-9%	18µM*	18µM*	3	-2	4%
COc1cccc2sc(Nc3nnc(-c4ccc(F)cc4)o3)nc12	14%	5.8µM*	5.8µM*	15	-4	3%
O=C(Nc1ccccc1)c1ccc(-c2ccccc2Cl)o1	u	18µM*	21µM*	-17	0	-8%
CC(C)(C)c1cc(/C=C(\C#N)C(N)=S)cc(C(C)(C)C)c1O	x	0.71µM*	0.56µM*	x	x	17%[56.1 µM]
O=C(Cn1c(=O)oc2cc(S(=O)(=O)NCc3ccccc3)ccc21)NCc1ccc(Cl)cc1	x	u	13µM*	x	x	-1%
NC(=S)N=Nc1c(O)n(CCCl)c2ccc(Cl)cc12	-26%	23µM*	u	-9	-15	0%
CC(C)S(=O)(=O)N1CCN(c2nc(-c3cccs3)nc3ccccc23)CC1	x	18µM*	11µM*	x	-7	0%
Cc1ccc(S(=O)(=O)NCCC(=O)NCCCSc2ccccc2)cc1	-18%	-26%	-27%	-28	13	1%
CCS(=O)(=O)N1CCc2cc(C(=O)NCc3ccc(Cl)cc3)ccc21	x	16µM*	u	x	x	9%
COc1cc2c(cc1OC)CN(CC(=O)Nc1ccc(Cl)cc1Cl)CC2	u	21µM*	21µM*	12	2	x
